# Measured values as given in PubChem BioAssay AID504467 (National Center for Advancing Translational Sciences (NCATS), 2011).
# Screen size: about 330,000 compounds; about 7,700 (2.3%) were called active. Another 26% or so got no clear call; they are omitted. The full list was thinned out, with actives kept by preference. A number with no mark means an inactive call. Calls come from the whole dose curve; as a rule, active = well fitted inhibition curve with a large enough effect; inconclusive = small, poorly fitted or top-dose-only effect, or effect the other way; inactive = flat fitted curve, though single readings scatter.
# Assay: qHTS screen for small molecules that inhibit ELG1-dependent DNA repair in human embryonic kidney (HEK293T) cells expressing luciferase-tagged ELG1; note: nearly all actives have a fitted effect of over 55% in size
# Conditions: HEK293T ELG1-luciferase reporter, luminescence, 16 h, DNA damage induced by 5-fluorouridine; series mostly up to 46.1 µM; activity change, negative = inhibition: at the top concentration
# Procedure, shortened: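 Step one: seed 2,000 cells per well. Step two: pin-transfer compound or DMSO alongside 5-fluorouridine. Step three: incubate 16 hr, 37 °C, 5% CO2. Step four: add ONE-Glo, wait 30 min, read luminescence.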
# % is set by controls: 0 for no effect and ±100 for the full control effect; potency is the fitted concentration of half-maximal effect.
SMILES,"activity change, negative = inhibition [%]",Potency
c1ccc(-c2oc3ncnc(N4CCOCC4)c3c2-c2ccccc2)cc1,2.31,
CCN(CC(=O)Nc1ccc(C)c(S(=O)(=O)N(C)C)c1)Cc1ccccc1,-0.255,
Cc1c(O)c(C)c2c(c1O)C(=O)C[C@@H](c1ccccc1)O2,20.9,
Cc1[nH]c2ccccc2c1C(=O)C(C)Sc1nnc(C2CC2)o1 (stereo unspecified),8.65,
Cc1nc2ccccn2c(=O)c1NC(=O)c1cccs1,7.29,
OC(COc1ccc(Br)cc1)CN1CCCC1 (stereo unspecified),4.58,
COc1ccc(NS(=O)(=O)c2ccc(N3CCOCC3)c(NC(=O)c3ccccc3Br)c2)cc1,-26.6,
C=CCn1c(SCc2c(C(=O)OC)sc(N)c2C(=O)OC)nnc1-c1ccc(Cl)cc1,,23.1 µM (active)
O=C(Cc1ccccc1)Nc1ccc(NC(=O)c2cccnc2)cc1,2.94,
Cc1ccc2cc(C)c(N3CCN(c4ccc(F)cc4)CC3)nc2c1,2.56,
CCOc1ccc(NC(=O)c2cc(C)nc3ccccc23)cc1,-8.94,
O=C(CSc1nc2ccccc2s1)Nc1ccc(C(=O)O)cc1,6.52,
Cc1cccc(C)c1Nc1nnc(SCC(=O)NCCCN2CCCC2=O)s1,-6.62,
CCN(CC)c1ccc(/C=N/NC(=O)c2cnccn2)c(O)c1,,1.46 µM (active)
CC(C)C(NC(=O)c1c(F)cccc1F)C(=O)NCc1ccncc1 (stereo unspecified),-10.4,
COc1ccc(S(=O)(=O)N2CCOC23CCN(S(=O)(=O)c2ccc([N+](=O)[O-])cc2)CC3)cc1,9.51,
COc1cccc(CC(=O)Nc2ccc(-c3csc(C)n3)cc2)c1,-2.46,
COC(=O)[C@]1(CC(C)C)N[C@H](c2ccc(SC3CCCCC3)cc2)[C@@H]2C(=O)N(C)C(=O)[C@@H]21,-17.4,
Cc1nn(C)c(C)c1NS(=O)(=O)c1ccc(OC(F)(F)F)cc1,0.543,
Cc1ccc(C(=O)CN2C(=O)NC3(CCc4ccccc43)C2=O)c(C)c1 (stereo unspecified),17.4,
O=C1[C@@H](c2ccccc2)[C@@H](c2ccccc2)N1c1cccnc1,17.2,
CC1(c2ccccc2)NC(=O)N(CC(=O)N2CC(=O)Nc3ccccc32)C1=O (stereo unspecified),24.4,

SMILES,"activity change, negative = inhibition [%]",Potency
CCCCN(C(=O)CSCC(=O)Nc1ccc(OC)cc1)c1c(N)n(CCC)c(=O)[nH]c1=O,-3.97,
Cc1csc(SCC(=O)N(c2ccccc2)C(C)C)n1,2.12,
CCOc1ccccc1OCC(=O)Nc1ccccc1C(=O)NC1CC1,-13.3,
CCOC(=O)CCCCCC(=O)Nc1ccc2c(c1)CC(=O)N([C@@H](C)CO)C[C@H](C)[C@@H](CN(C)Cc1ccccc1)O2,3.52,
O=C(Cn1cnc2c(OCc3ccccc3)ncnc21)NCCCn1ccnc1,13.1,
COc1cccc(NC(=S)NCCCN2CCOCC2)c1,16.7,
Cc1ccc(CNC(=O)c2cc(-c3ccccc3C)n(CC3CC(c4cccc([N+](=O)[O-])c4)=NO3)n2)cc1 (stereo unspecified),-6.87,
CCn1c(O)c(N=NC(=O)c2cccc(S(=O)(=O)N3CCCCC3)c2)c2ccccc21,,23.1 µM (active)
Clc1ccc(C[n+]2cc(-c3ccccc3)n3c2CCC3)cc1,,2.91 µM (active)
COc1cccc2c(N/N=C/c3ccco3)cc(C)nc12,17.8,
O=C(CSc1c2c(nc3ccc(Cl)cc13)CCCC2)NCc1ccco1,-16.2,
O=c1c2c(ncn1Cc1ccccc1)nc1n2CCC1,2.62,
CN(C)C1=NC[C@H](Cc2ccccc2)N1CCc1ccc(F)cc1,-5.08,
COc1cc(NS(=O)(=O)c2ccccc2)ccc1-n1nc(C)cc1C,1.2,
O=C(CN(c1ccc2c(c1)OCCO2)S(=O)(=O)c1ccccc1)Nc1ccc2c(c1)OCO2,,9.2 µM (active)
O=C(NCCCO)c1cc2c([nH]c3ccccc32)c(-c2ccc(F)cc2)n1,,18.3 µM (active)
COc1ccc(S(=O)(=O)NCC(=O)NC2CC2)cc1OC,3.84,
CCn1c(/C=C/c2ccc([N+](=O)[O-])o2)nc2ccccc2c1=O,,16.4 µM (active)
O=C1C=C(c2cc(C(F)(F)F)cc(C(F)(F)F)c2)C[C@@H](c2ccc3c(c2)OCO3)C1,6.59,
COCCn1c(SCC(=O)Nc2cc(OC)ccc2OC)nc2c(c1=O)SC(C)C2 (stereo unspecified),-7.11,
O=[N+]([O-])c1cc(Br)c(O)c(/C=N/Nc2nc3ccccc3s2)c1,,4.11 µM (active)
O=C(COC(=O)c1ccccc1Cl)NC1CCCCCCC1,13.9,

SMILES,"activity change, negative = inhibition [%]",Potency
COc1ccc2c(CC(=O)NNC(=O)c3ccccc3F)coc2c1,-10.1,
Cn1c(N)c(C(=O)COC(=O)c2cccc(S(=O)(=O)N3CCOCC3)c2)c(=O)n(C)c1=O,-10,
Cc1ccccc1C(=O)N1CCN(c2ccc(NC(=O)c3cccs3)cc2)CC1,,9.2 µM (active)
Cc1cc(N/N=C/c2ccccc2F)c2ccccc2n1,4.96,
Cc1ccc(S(=O)(=O)N2CCN(C(=O)COC(=O)CNC(=O)c3ccc(C(C)(C)C)cc3)CC2)c(C)c1,0,
COc1ccc(-c2c(C)cc3oc(=O)cc(-c4ccccc4)c3c2C)cc1OC,-11.1,
Nc1nnnn1/N=C/c1cc([N+](=O)[O-])ccc1O,-2.35,
Nc1nc(-c2sc3nc4c(cc3c2N)CCCC4)nc(N2CCOCC2)n1,,6.51 µM (active)
N#CC1=C(SCc2ccc(C#N)cc2)N=C(N)C(c2nc(-c3ccccc3)cs2)C12CCCCC2 (stereo unspecified),-13.3,
COc1ccc(C2(C)ON(c3ccccc3C(F)(F)F)C2=O)cc1 (stereo unspecified),-20.7,
Cc1ccccc1Cn1c(=O)[nH]c2ccccc21,-14.6,
COc1ccc(-c2cc(C(=O)N(C)CC(=O)Nc3ccccc3Cl)c3ccccc3n2)cc1OC,,2.06 µM (active)
CCOc1ccc(C(C(=O)NC2CCCC2)N(C(=O)c2snc(C(N)=O)c2N)C2CCCC2)cc1 (stereo unspecified),0.122,
O=C(c1cc2ccccc2o1)N1CCN(Cc2ccccc2)CC1,10.9,
CCOc1cccc(NC(=O)CC#N)c1,-2.32,
O=C(O)C1CCN(c2ccc([N+](=O)[O-])cc2[N+](=O)[O-])CC1,18.3,
Cc1cc(C)c2cc(CN(Cc3nnnn3Cc3ccc(F)cc3)C3CCCC3)c(=O)[nH]c2c1,4.9,
COc1ccc(C(=O)OCC(=O)c2cc(C)n(CC3CCCO3)c2C)cc1[N+](=O)[O-] (stereo unspecified),-8.41,
O=C(c1c(Cl)cccc1Cl)N1CCN(c2cccc3[nH]ccc23)CC1,,18.3 µM (active)
COc1ccc2[nH]c(C(=O)N3CCN(C)CC3)c(C)c2c1,15.2,
Cc1nc2ccccc2c(C)c1C(=O)c1ccc(F)cc1,,14.6 µM (active)
O=C(Cc1ccccc1Cl)N1CCN(c2ccccn2)CC1,-17.5,
